# Screening data deposited in PubChem BioAssay by several laboratories.
# LMP1 NFkB inh – EBV LMP1-driven NF-kappaB luciferase reporter inhibitors, primary screen, cell-based, luminescence, single point. LMP1-induced NF-kappaB luciferase reporter cells. inhibition, % at 12.5 µM. actives 0.69% (n = 350,000). AID 504558, 2011; in the data active means inhibition above about 41%; inconclusive means no clear call, values can overlap the other calls;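 further: 0% = neutral control wells and 100% = reference inhibitor control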
# LGR2 antag – inhibitors of bursicon-induced LGR2 CRE-luciferase signal, primary screen, cell-based, HEK293, CRE-luciferase reporter, bursicon stimulation. bursicon-stimulated, 4 h. Drosophila bursicon receptor LGR2 (rickets). actives 0.35% (n = 380,000). inhibition, % at 9.99 µM. AID 720647, 2013;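 active means drop in luminescence signal, shown as inhibition above about 50% in the replicate tests, limit read from the data, passing the limit was not always enough; inconclusive means probably only some replicates passing the limit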;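 further: agonist challenge used bursicon conditioned medium at about half maximal strength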
# TWEAK Fn14 block – inhibitors of TWEAK-Fn14 signaling, primary screen, luciferase reporter cells, uHTS | actives 2% (n = 360,000) | inhibition, % at 10 µM | AID 1159606, 2016 | TWEAK-stimulated Fn14 reporter cells, luciferase luminescence, 8 h; in the data active means inhibition above about 50%
# EWS-Fli block – EWS/Fli-driven NR0B1 reporter inhibitors, primary screen, A673 cells, NR0B1 luciferase, luminescence, MLPCN library; inhibition, % at 12.6 µM; actives 0.67% (n = 350,000); viability-normalised;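 active means mean inhibition of at least 50% after viability correction, with every replicate also passing that limit; inconclusive means mean reaches 50% but only one of two replicates passes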;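 further: firefly luciferase signal divided by Alamar Blue viability fluorescence both relative to DMSO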
# TROY signal inh – inhibitors of TROY-driven NF-kB signaling, primary screen, Q293 LMP1-TROYcd cells, NF-kB luciferase, uHTS. Q293 LMP1-TROYcd NF-kB luciferase reporter, 4 h. inhibition, % at 10 µM. actives 0.98% (n = 360,000);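 active means compounds whose plate-normalised and pattern-corrected inhibition of the luciferase reporter signal at the single screening dose is 50% or more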
# * hit, by the source's call; u = inconclusive; x = no result shown. Most compounds without a hit are left out; they make up all but 2.6% or so of the library.
SMILES,LMP1 NFkB inh,LGR2 antag,TWEAK Fn14 block,EWS-Fli block,TROY signal inh
Cc1cccc(NC(=S)N=Nc2c(O)n(CN3CCOCC3)c3ccccc23)c1C,31,17,50*,x,-10
O=C(CN1C(=O)NC2(CCCC2)C1=O)Nc1nc(-c2ccc(F)c(F)c2)cs1,0,12,-3,-3,0
Nc1nonc1-n1nnc(C(=O)N/N=C/c2cccc(Cl)c2)c1-c1cccs1,-1,3,51*,x,6
Cc1ccc(S(=O)(=O)N2CCC[C@H]2C(=O)Nc2ccccc2Cl)cc1,0,1,6,3,8
Cn1c(=O)[nH]c(=O)c2c1nc(CN1CCOCC1)n2CCCc1ccccc1,85*,-3,-6,-1,0
O=C(COc1ncnc2ccccc12)c1ccc2c(c1)OCCO2,-11,x,16,x,x
CC[C@@]1(c2ccccc2)C(=O)N(C(=O)OC)N1C(=O)OC,0,10,-8,4,-2
COc1ccc(OCC(=O)NC2CC(C)(C)NC(C)(C)C2)cc1,6,x,65*,x,63*
Cc1cc(C)c(OCCn2ccnc2)c(C)c1,73*,x,11,0,-3
COC(=O)C1=C(C)N(Cc2ccccc2)C(=NCc2cccc(C(F)(F)F)c2)N[C@H]1c1cccc(F)c1,8,-8,-13,39,-5
CNc1ccc2ncc(-c3cccc(C(=O)N(C)C)c3)n2n1,x,11,87*,0,53*
Cc1ccc(NN=C2c3ccccc3-c3ccccc32)cc1,-34,-44,40,x,52*
O=C(Nc1ccncc1)c1ccc2c(c1)OCCO2,0,x,9,x,-19
COc1ccc(NC(=O)N(C)C[C@@H]2Oc3c(NC(=O)CCCCCC(=O)Nc4ccccc4N)cccc3C(=O)N([C@@H](C)CO)C[C@H]2C)cc1,x,42,x,x,x
C[C@@H]1CN([C@@H](C)CO)C(=O)c2cc(C#C[C@@H](C)O)cnc2O[C@H]1CN(C)C(=O)Cc1ccccn1,x,-6,x,-4,x
N#Cc1sc2nccc(Nc3ccccc3)c2c1N,x,x,80*,3,30
Cc1ccc(C(NC(=O)NC(C)c2ccccc2)C(Cl)(Cl)Cl)cc1F (configuration not stated),10,u,55*,x,58*
Cn1cccc1C(=O)NC(=O)COC(=O)c1ccc(S(C)(=O)=O)c([N+](=O)[O-])c1,-1,x,96*,x,30
CCCCNC(=O)c1sc(=S)n2c1[nH]c(=O)c1ccccc12,-3,x,-19,x,56*
COc1cc(-c2coc3c(C(=O)NCc4ccc(N(C)C)cc4)cccc23)ccc1O,x,-8,1,-18,-12
CCC(C)(C)NC(=O)C(c1ccc(C)cc1)N(Cc1cccs1)C(=O)c1ccc2c(c1)OCCO2 (configuration not stated),0,x,88*,x,55*
Cc1ccc(NC(=O)COc2ccc(N(C)C(=O)C(C)(C)C)cc2)cc1S(=O)(=O)N1CCCCC1,15,18,69*,17,39
Cn1c2ccccc2c2cc(/C=N/NC(=O)c3cc(O)cc(O)c3)ccc21,28,18,-32,-18,-14
O=C(Nc1cccc(-c2csc(Nc3cccc(C(F)(F)F)c3)n2)c1)c1cc([N+](=O)[O-])cc(C(F)(F)F)c1,-25,21,33,33,10
CCC(C)(C)C1CCC(=NNC(=S)Nc2ccccc2)CC1 (configuration not stated),-5,-11,-5,-3,0
SMILES,LMP1 NFkB inh,LGR2 antag,TWEAK Fn14 block,EWS-Fli block,TROY signal inh
N=c1oc2ccccc2cc1C(=O)Nc1ccccc1,10,19,78*,29,-72
O=C(Cc1ccc(F)cc1)Nc1nc(-c2ccc(F)c(F)c2)cs1,-4,21,45,-24,75*
N#C[C@H]1[C@H](c2ccc(C#Cc3ccccc3F)cc2)[C@H](CO)N1C(=O)C1CCCC1,x,104*,x,1,x
CCN1CCN(Cc2ccc(NC(=O)c3cc(NC(=O)c4cnn(-c5ccccc5)c4N)cc(OC)c3)cc2C(F)(F)F)CC1,5,-17,-73,61*,-36
O=C1C=C(NC2=CC3OC(c4ccccc4)OCC3OC2=O)CCC1 (configuration not stated),-1,59*,71*,-7,8
CC(=O)Oc1ccc2occ(-c3ccccc3)c2c1,-1,-33,54*,-57,24
CC1=CC(=O)C(C(C)C)=C/C1=N/OS(=O)(=O)c1ccccc1,-21,x,89*,42,47
C[C@H](NS(=O)(=O)c1ccc(Cl)cc1)C(=O)OCC(=O)NC(=O)Nc1ccc2c(c1)OCCO2,-7,-22,64*,x,2
O=C1c2ccccc2C(=O)C1c1ccc(Cl)cc1,2,-6,0,-23,7
COc1ccc(NC(=O)O/N=C/c2c(C)nn(C(C)(C)C)c2C)cc1,-17,x,-10,-52,65*
Cc1ccc(S(=O)(=O)N(C)C[C@@H]2Oc3ccc(NC(=O)Nc4ccc5c(c4)OCO5)cc3CC(=O)N([C@H](C)CO)C[C@@H]2C)cc1,x,1,x,56*,x
CN(c1ccccc1)c1ccc(/C=C/[N+](=O)[O-])cc1,18,102*,103*,64*,89*
Cc1ccccc1S(=O)(=O)N1CC[C@@H]2[C@H](CO)Nc3ccc(-c4ccccc4F)cc3[C@@H]21,x,-18,x,-9,x
CO[C@@H]1CN(C)C(=O)c2cc(NC(=O)C3CC3)ccc2OC[C@@H](C)NC[C@H]1C,x,14,x,-3,x
CC1CCCN(S(=O)(=O)c2cc3c4c(c2)C(C)C(=O)N4CCC3)C1 (configuration not stated),69*,9,-8,7,-12
CC(=O)N(C)C[C@H]1Oc2ncc(C#Cc3cccnc3)cc2C(=O)N([C@H](C)CO)C[C@H]1C,x,-13,x,5,x
C/C(=N\NC(=S)Nc1cccc(C)c1)c1ccccc1,-16,x,-13,x,-27
Cc1cc(C)cc(NC(=O)/C=C/c2ccc([N+](=O)[O-])s2)c1,-110,-18,-4,26,-47
Cc1cc(N2CCN(C)CC2)nc2ccc(NC(=S)NCCC(C)C)cc12,4,2,25,6,54*
